The other results are listed elsewhere or left out.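 The calls were made as follows: active = mean activity change at or below -40% when tested at 20 µM; inactive = the rest.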
Assay: detection-step artefacts after finished caspase reaction – biochemical, fluorescence, Rh110, 20 µM, artefact control for Apaf-1 activator project, confirmation (AID 504616)
Conditions: quenched caspase reaction, Ex480/Em540, at 20 µM

Fluorescence interference (activity change), inactive:
O=C(Nc1cccc(C(F)(F)F)c1)c1cnccn1 0.73%
COc1ccc(C2CC(c3ccccc3)Nc3ncnn32)cc1 (configuration not stated) -9.02%
CCOc1ccc(N=C2NC(=O)S/C2=C\c2ccc(O)cc2)cc1 -1.26%
O=c1[nH]c2c(c(=O)n1Cc1ccccc1)CCC2 13.7%
COc1ccc(OCCCC(=O)NCCc2ccccc2)cc1 3.73%
COc1ccc2c(c1)CCNC2Cc1ccc(OC)c(O)c1 (configuration not stated) -0.08%
COC(=O)C(C)N(C#N)c1nc(C)nc(C)n1 (configuration not stated) 3.06%
COc1ccccc1OCC(=O)Nc1c2c(nn1-c1ccc(F)cc1)CS(=O)(=O)C2 9.44%
O=C(CCc1ccccc1)NNC(=O)c1ccc(Br)cc1 -7.61%
O=C(Nc1ccccc1F)c1ccccc1-c1ccccc1 6.9%
Brc1ccc(/C=N/N2CCN(C3c4ccccc4-c4ccccc43)CC2)s1 -2.39%
C=C(C)C(=O)Nc1cccc(C2=NOC3(C2)C[C@H](C(N)=O)N(C(=O)C(c2ccccc2)c2ccccc2)C3)c1 (some centres not stated) 7%
COC(CNC(=O)Cn1ncc2ccsc2c1=O)OC -3.81%
Cc1cc(NC(=O)c2cccc(N3C(=O)CCC3=O)c2)no1 0.61%
COc1ccc(C2c3ccc(O)cc3Oc3ncn(CCCO)c(=N)c32)cc1OC (configuration not stated) -0.45%
C=CC1=C(C(=O)O)N2C(=O)[C@@H](NC(=O)/C(=N\OCC(=O)O)c3csc(N)n3)[C@H]2SC1 11.7%
Nc1cc(C(F)(F)F)ccc1N1CCOCC1 -1.22%
O=C(CN1C(=O)C2C3C=CC(C3)C2C1=O)NCCc1ccccc1Cl (configuration not stated) -3.43%
O=c1[nH]cnc2c1c(-c1ccccc1)cn2-c1ccc(F)cc1 13.3%
COc1cc(C2C(C#N)=C(N)Oc3n[nH]c(-c4ccccn4)c32)cc(OC)c1OC (configuration not stated) 14.4%
CC(C)N1CCC(NC(=O)Nc2ccccc2)CC1 -6.69%
CC1COc2ccccc2N1C(=O)c1cccnc1Cl (configuration not stated) 0.54%
